Compound activity from PubChem BioAssay.
Bead autofluor = compound fluorescence in toxin protease inhibitor counterscreen; compound autofluorescence counterscreen, microsphere flow cytometry; hits give high values; fluorescence intensity (concentration not given with the values); 3.1% of 360,000 active; AID 624483; in the data active = fluorescence intensity above about 16000; inconclusive = no clear call, values can overlap the other calls
BoNT-F LC inh = BoNT F light chain protease inhibition; 0.22% of 360,000 active; AID 588497; inhibition, % at 10 µM; Multiplex microsphere protease cleavage assay, flow cytometry; in the data active = inhibition above about 35%, passing the limit was not always enough; inconclusive = no clear call, values can overlap the other calls; note: plate controls were buffer without enzyme for full effect and enzyme alone for no effect
Anthrax LF inh2 = blocks Bacillus anthracis lethal factor protease | AID 588501 | P15917 | 0.12% of 360,000 active | multiplex microsphere protease cleavage assay, LF | inhibition, % at 10 µM; note: plate controls were buffer without enzyme for full effect and enzyme alone for no effect
MazF activator = increases E. coli MazEF RNase cleavage of RNA; P0AE70; FAM/BHQ RNA-DNA oligo cleavage fluorescence, 5 h; activation, % at 20 µM; 0.32% of 350,000 active; in the data active = activation above about 50%
Target sequence (P0AE70 whole entry, looked up): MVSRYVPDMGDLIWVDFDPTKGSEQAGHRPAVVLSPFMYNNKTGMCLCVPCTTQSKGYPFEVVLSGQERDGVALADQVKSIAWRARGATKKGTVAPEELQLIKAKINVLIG
BoNT-A LC inh2 = inhibitors of Botulinum neurotoxin A light chain protease. multiplex microsphere protease substrate cleavage, flow cytometry. 0.17% of 360,000 active. inhibition, % at 10 µM. AID 588499; note: plate controls were buffer without enzyme for full effect and enzyme alone for no effect
Numbers without * were called inactive; u = inconclusive; x = no result given. Rows were chosen to be rich in hits. Some 3.6% of all compounds tested hit in one or more screens of this group. Cut-off read from the data, not from the text of the source, unless noted: active = inhibition above about 30%; inconclusive = no clear call, values can overlap the other calls; inactive = below that.

SMILES	Bead autofluor	BoNT-F LC inh	Anthrax LF inh2	MazF activator	BoNT-A LC inh2
CCc1ccc(CN(C)CCc2ccccn2)cc1	16273*	-0.7	-4.3	1.5	u
N#Cc1ccccc1S(=O)(=O)N1CCN(C(=O)CN(Cc2ccco2)Cc2cccs2)CC1	3918	1.0	-8.0	-2.8	-0.2
CCCCC(=O)Nc1nn(CC(C)C)c2nc3ccccc3cc12	21680*	-1.9	-6.3	-12.2	u
CCSc1ccccc1C(=O)Nc1cccnc1	23629*	-1.7	-1.3	10.9	u
CCCCS(=O)CC(O)COCC (centres undefined)	9733	-6.0	0.7	11.2	0.3
CC(C)(C)NC(=O)C1CCN(C(=O)c2ccc(Br)cc2)CC1	19805*	6.6	2.8	-2.1	u
Cc1cc(NC(=O)c2nn3cccnc3c2Cl)no1	21821*	-5.7	-2.0	6.7	-3.9
Cc1cc(C)c(C#N)c(SCc2ccccc2)n1	2419	7.9	-11.3	-2.9	0.2
CC(=O)NCCn1c(SCC(=O)OCc2ccccc2)nc2ccccc2c1=O	6113	17.5	15.1	6.8	4.6
COc1cccc(C(=O)N2CCN(S(C)(=O)=O)CC2)c1	23027*	-0.1	-4.9	3.5	-0.6
CCC(C(=O)N1CCC2(CC1)OCCO2)c1ccccc1 (centres undefined)	16484*	1.0	-1.6	-8.1	u
O=C(CCCN1C(=O)C2CC=CCC2C1=O)Nc1ccccc1F (centres undefined)	6123	7.2	-1.3	8.1	-0.2
CCCN(C(=O)CCNC(=O)Cn1cnc2ccccc2c1=O)c1cccc(Cl)c1	2807	2.5	4.3	-14.4	0.6
O=C(Nc1cccc([N+](=O)[O-])c1)c1ccc2snnc2c1	5693	1.8	-1.5	-0.6	-3.8
CC(=O)c1c(C(C)=O)c(C)n(Cc2ccc3c(c2)OCO3)c1C	22217*	-12.1	-0.6	2.4	-7.4
c1ccc2c(CSc3nnc(-c4ccncc4)o3)cccc2c1	23894*	-0.9	1.9	6.3	-1.0
Cc1ccn2c(=O)nc(SCC(=O)Nc3ccc4c(c3)OCCO4)nc2c1	x	x	x	0.9	x
COc1cccc(S(=O)(=O)Nc2ccc(C(=O)N3CCN(C(=O)c4ccco4)CC3)cc2)c1	18332*	4.8	-8.6	8.0	4.6
Cc1ccc(NC(=O)c2cc(S(=O)(=O)N(C)C)ccc2N2CCCC2)cc1F	5901	-0.1	-3.8	5.4	0.6
O=[N+]([O-])c1ccc(O)c(/C=N/Nc2ccccn2)c1	2089	67.4*	6.6	1.9	21.4
COCCNC(=O)c1noc2c1CCc1cc(OC)ccc1-2	9948	-0.6	-0.9	-3.5	-0.7
CCC(C)[C@H](NC(=O)[C@@H]1Cc2ccccc2CN1)C(=O)Nc1ccc2c(c1)OCO2 (some centres undefined)	u	-5.9	-2.1	-15.6	1.5
CCOC(=O)CSc1nnc(CNC(=O)c2ccc(S(=O)(=O)N3CCCC3)cc2)n1C	22679*	8.0	1.3	5.5	2.0
COc1cc(CNC(C)C23CC4CC(CC(C4)C2)C3)ccc1OCC(=O)NC(C)(C)C (centres undefined)	3930	-15.6	4.2	13.2	-8.7
Cc1ccc2nc(NC(=O)Cc3cccs3)sc2c1	21273*	-6.2	0.0	4.0	-3.9
SMILES	Bead autofluor	BoNT-F LC inh	Anthrax LF inh2	MazF activator	BoNT-A LC inh2
O=C(c1ccc(S(=O)(=O)N2CCOCC2)cc1)N1CCN(c2ccc(F)cc2)CC1	2803	1.9	2.1	1.5	-0.6
CCOC(=O)c1ccc(Nc2c(CC)c(C)nc3ncnn23)cc1	17060*	-2.1	-2.8	4.2	-2.5
Cn1c(N2CCNCC2)nc2ccccc21	19898*	-0.1	0.8	4.2	0.5
O=C(Nc1nncs1)C(Sc1ccccc1)c1ccccc1 (centres undefined)	2469	-7.2	-2.3	-0.6	-0.3
Cc1c(Cl)cccc1NC(=S)NCc1cccn1C	2041	-1.0	-0.7	4.3	0.1
OC[C@H]1O[C@@H](O[C@@H]2[C@@H](CO)O[C@@](O)(CO)[C@H]2O)[C@H](O)[C@@H](O)[C@H]1O	5120	3.4	-3.4	6.8	-0.6
Cc1cnc(NC(=O)Cc2cccs2)s1	3154	-1.6	-4.6	6.7	-0.1
CC(=O)c1nnn(-c2nc(N)nc(N(c3ccccc3)c3ccccc3)n2)c1C	22006*	-0.7	-1.9	2.3	u
COC(=O)C(O)(CC(=O)Nc1ccc(C)c(F)c1)C(F)(F)F (centres undefined)	16452*	15.0	2.4	-19.3	u
NC(=O)c1ccsc1NC(=O)COC(=O)c1cnccn1	2827	4.9	-9.0	-3.5	0.6
Cc1ccccc1-c1nc(CN2CCCC(C(=O)NCCCN3CCOCC3)C2)c(C)o1 (centres undefined)	24221*	-0.1	0.4	5.5	-0.4
CC1CC(C)CN(S(=O)(=O)c2ccc3c(c2)CC(C)N3C(=O)C2CC2)C1 (centres undefined)	4613	2.6	-0.4	-0.8	-2.6
COc1ccccc1NC(=O)CN1C(=O)C(C)Oc2ccccc21 (centres undefined)	22685*	0.9	2.3	-6.0	0.3
CCc1ccc(Nc2n[n+](-c3ccccc3)c(-c3ccc(N(CC)CC)cc3)s2)cc1	19557*	-26.9	18.8	-70.0	22.8
CC(=O)NCCn1c(SCc2ccccc2C)nc2ccccc2c1=O	7911	-3.0	-15.3	-8.1	2.9
O=C(NS(=O)(=O)c1ccccc1)c1ccccc1F	2815	5.5	3.5	5.5	0.4
Cc1cnn(CCC(=O)NNC(=S)Nc2cccc(Cl)c2)c1	21961*	5.9	0.1	-14.5	3.3
COc1c(C)cc(C(O)c2ncc(-c3ccccc3F)[nH]2)cc1C (centres undefined)	3957	-6.0	-10.8	x	-0.6
Cc1ccc2c(c1)N(C(C)C(=O)N1CCC3(CC1)OCCO3)C(=O)CO2 (centres undefined)	5671	-2.2	-1.5	6.1	0.5
COc1cc(/C=C/C(=O)OCC(=O)N2CCCCCC2)cc(OC)c1OC	3919	-2.8	-2.5	-10.6	-0.2
O=C(O)C1OC2OC3(CCCCC3)OC2C2OC3(CCCCC3)OC12 (centres undefined)	2111	35.7*	-0.8	-4.2	3.2
O=C(C1CCCN(S(=O)(=O)c2ccc(Br)cc2)C1)N1CCN(Cc2ccccc2)CC1 (centres undefined)	55843*	-391.0	-59.6	3.7	-233.6
CCOC(=O)N1CCN(C(=O)COC(=O)c2oc3ccc(OC)cc3c2C)CC1	5777	-1.7	-2.8	2.0	-1.1
C=C1CCc2c([nH]c3ccc(OCC(C)C)cc23)C1=O	3929	u	-15.1	-5.0	0.1
CCCN1CCc2c(sc3nc(SCC)n(-c4ccccc4)c(=O)c23)C1	5969	5.1	14.8	-5.4	33.9*
CC1CCN(S(=O)(=O)c2ccc3c(c2)c(=O)c(C(=O)NCc2ccco2)cn3C)CC1	3321	37.7*	-0.1	-8.0	1.8
